We go through 59 molecules from PubChem BioAssay AID463173 (ICCB-Longwood Screening Facility, Harvard Medical School, 2010).

Each structure is given as a SMILES string. The campaign covered roughly 52,000 compounds. About 4,300 (8.3%) were called active. The list comes from a sample in which actives are over-represented; it also holds similar structures and randomly drawn compounds. Values without a mark were called inactive. No stated cut-off is given here; in the data, active means survival mostly below about 52% (no sharp cut-off); inactive means mostly above about 56%.

For the assay, the system named is DeltatarO mutant. As to the kind of experiment: growth inhibition of S. aureus wild type versus tarO mutant, primary screen, teichoic acid synthesis inhibitors, RN4220, OD600 (AID 463173). As to conditions: OD600, 18 h, stronger effect = lower value, screened at 18.75 µg/mL (by protocol).
On to `CC(C)Cn1cc(NC(=O)N2CCN(c3ccc(F)cc3)CC2)c2ccccc2c1=O`, for which the survival is 99%. Then `CSc1nc(=O)c2c(n1C)NC(=O)CC2c1ccccc1OC(C)C` (centres undefined), with 46%; and `CC(C)n1nc(CC(=O)O)c2ccccc2c1=O`, with 79%. Then `Clc1cccc(-n2ncc3c(NCCc4ccccc4)ncnc32)c1`, with 94%.

Turning to `O=C(CSc1nc(-c2cccc(Cl)c2)nc2cc(=O)[nH]n12)Nc1ccccc1`, the survival is 71%.

With `CCOCCc1nnc(NC(=O)C(=O)c2cc(C)n(-c3ccc(Cl)cc3)c2C)s1`, the survival is 60%. On to `COc1ccccc1C(=O)NCC(=O)O`, for which the survival was 76%.

On to `CCN(Cc1ccccc1)C(=O)c1cc2c(s1)-c1c(C)cccc1OC2`, for which the survival is 55% (active). Then `COc1cc(CNCCSc2nnnn2C)ccc1OCc1ccc(Cl)cc1Cl`, with 30% (active); and `Clc1ccccc1CNc1nc2ccccc2c2nc(-c3ccccc3)nn12`, with 108%; and `COc1ccc(-n2nc(C(=O)N3CCCC(C)C3)c3c4ccccc4n(C)c3c2=O)cc1` (centres undefined), with 74%. To `CCOc1ccccc1NC(=O)C1CCCN(S(=O)(=O)c2c(C)[nH]c(=O)[nH]c2=O)C1` (centres undefined) belongs 88%; to `O=C(Nc1ccccc1F)C(Cc1ccccc1)n1cccc1` (centres undefined), 77%; to `Cc1ccccc1-n1c(SCC(=O)N(C(C)C)C(C)C)nnc1-c1cccnc1`, 99%.

Consider `O=C(CCCSc1nc(-c2ccco2)cc(C(F)(F)F)n1)Nn1cnnc1`, for which the survival is 72%. To `O=C(Nc1sc2c(c1C(=O)NCc1ccccc1)CCCC2)c1cc(=O)c2cc(Cl)ccc2o1` belongs 49%; to `CCOc1ccc(-n2c(SCC(=O)NC3CCCC3)nnc2-c2ccoc2C)cc1`, 92%. To `COC(=O)c1cc2oc(C)cc2n1Cc1cccc(Cl)c1` belongs -8% (active); to `Cc1ccc2[nH]c3nc(NN)nnc3c2c1`, 77%; to `O=C(CSc1nccn1Cc1ccc(F)cc1)Nc1nc2ccccc2s1`, 83%. To `CN(Cc1ccccc1)C(=O)c1cc(-c2cccc(Cl)c2)on1` belongs -15% (active).

In the case of `CCCOc1ccc(NC(=O)CC2C(=O)N(c3ccc(F)cc3)C(=O)N2CC(C)C)cc1` (centres undefined), the survival is 64%. Then `Cc1ccc(-c2nnc(Nc3cccc(O)c3)c3ccccc23)cc1S(=O)(=O)NCC1CCCO1` (centres undefined), with 74%; and `CCOCCc1nn2c(=O)cc(COC(=O)CNC(=O)c3cccc(C)c3)nc2s1`, with 70%. On to `COc1ccccc1-c1nc2c3c(-c4ccccc4)c(-c4ccccc4)oc3ncn2n1`, for which the survival is 70%. Then `CCOC(=O)c1c(C)n(-c2ccccc2)c2ccc(OC(=O)c3cccc(C)c3)cc12`, with 63%; and `CCC(=O)N1CCCc2cc(S(=O)(=O)N3CCC(C(=O)NC4CCC(C)CC4)CC3)ccc21` (centres undefined), with 123%. To `Cc1ccc(N2CCN(S(=O)(=O)c3ccc(F)c(C(=O)Nc4ccc(Cl)cc4Cl)c3)CC2C)cc1` (centres undefined) belongs -4% (active). In the case of `COc1ccc(S(=O)(=O)c2nnn(-c3cccc(Cl)c3)c2N)cc1`, the survival was 56%. Then `COc1cc(NS(=O)(=O)c2ccc(NC(=O)c3ccc(C(C)=O)cc3)cc2)nc(OC)n1`, with 87%; and `Cn1nnnc1SCCCNCc1ccccc1OCc1ccc(Cl)cc1`, with 66%; and `CCOc1ccccc1N1CC(c2nc3ccccc3n2CCOc2ccc(OC)cc2)CC1=O` (centres undefined), with 62%.

On to `COc1ccc(C(=O)CSc2nc(C)cc(C)n2)cc1C`, for which the survival is 104%. To `Cc1ccc(C(=O)N2c3ccc(C)cc3C(C)(c3ccccc3)CC2(C)C)cc1` (centres undefined) belongs 4% (active); to `O=C(CSc1nc(-c2cccs2)cc(C(F)(F)F)n1)Nc1ccccc1Cl`, 121%; to `Cc1cccc(OCc2cc(=O)n3c(-c4ccccc4)csc3n2)c1C`, 77%. Then `Cc1cc2oc(C(=O)Nc3sc4c(c3C(=O)NCC3CCCO3)CCCC4)cc(=O)c2cc1C` (centres undefined), with 47% (active). As for `CCCCn1nc(CC(=O)O)c2ccccc2c1=O`, the survival is 83%. Turning to `CC(C)Oc1ccc(C(=O)N(Cc2ccc(N(C)C)cc2)Cc2ccco2)cc1`, the survival was 59%.

For the molecule `Cc1cc(N)cc(C(=O)O)c1O`, the survival is 104%. Consider `COc1ccc(CCNC(=O)CCS(=O)(=O)c2cc(Br)cc3c2N(C(C)=O)CC3)cc1OC`, for which the survival is 53%. Then `O=C(COCc1cc(-c2ccco2)on1)Nc1ccc(OC(F)(F)F)cc1`, with 92%; and `CCc1ccc(NC(=O)c2sc3nc(C)c(Cl)c(C)c3c2NC(=O)c2ccccc2OC)cc1`, with 130%.

Consider `O=C(COc1ccccc1F)Nc1ccc2nc(SCC(=O)N3CCOCC3)sc2c1`, for which the survival was 79%.

Regarding `Cc1ccc(C(=O)Nc2nc3n(n2)C(c2ccc(F)cc2)C=C(c2ccccc2)N3)cc1` (centres undefined), the survival was 43% (active). Then `O=C(c1ccccc1)n1nc(-c2ccccc2)nc1NCc1ccc(F)cc1`, with 12% (active); and `COc1ccc(Cn2ccn(CC(=O)Nc3cc(C)ccc3C)c(=O)c2=O)cc1`, with 47% (active); and `Cc1ccc(NC(=O)CCN2C(=O)c3ccccc3Sc3ncccc32)cc1`, with 66%. To `CCOc1ccc(CCNC(=O)c2cnc3c(-c4ccccc4)c(C)nn3c2C)cc1OCC` belongs 20% (active); to `Cc1nc2ccc(C(=O)N3CCN(Cc4ccccc4)CC3)cc2[nH]1`, 104%. Then `COc1cc(NC(=O)Cn2c(=O)oc3cc(S(=O)(=O)N4CCCCCC4)ccc32)cc(OC)c1`, with 95%; and `CCN(Cc1ccccc1)c1ncnc2c1cnn2-c1ccc(F)cc1`, with 79%; and `COc1ccc(-c2nn(-c3ccc(C)c(Cl)c3)c3c2cnc2cc(OC)c(OC)cc23)cc1`, with 94%.

For `COC(=O)c1cc(NS(=O)(=O)c2ccc3c(c2)OCCO3)ccc1Cl`, the survival was 65%. To `CCn1c(SCC(=O)c2ccccc2)nnc1-c1ccco1` belongs 86%; to `O=C(N/N=C/c1ccc(OC(=O)c2ccco2)cc1)c1ccccn1`, 92%; to `CC(=O)N1CCC(N(Cc2ccco2)C(=O)Nc2ccc(C)c(Cl)c2)CC1`, 128%. Then `Cc1onc(-c2ccccc2Cl)c1C(=O)Oc1ccc(Br)cc1`, with 41% (active). `COc1cccc(-c2ccc(-c3noc(-c4ccccc4Br)n3)c(OC)n2)c1`: the survival was 37%.
